# Rows were chosen to be rich in hits. Some 0.77% of all compounds tested hit in one or more screens of this group.
# RecA splice inh: inhibitors of M. tuberculosis RecA intein splicing; P9WHJ3; cell-free RecA intein splicing, fluorescence; inhibition, % (concentration not given with the values); actives 0.75% (n = 290,000); AID 2221; in the data active = inhibition above about 30%; inconclusive = no clear call, values can overlap the other calls;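 note: 0% = vehicle wells and 100% = reference inhibitor control wells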
# RmlCD inh 1536: blocks M. tuberculosis RmlC and RmlD coupled enzymes; actives 0.03% (n = 160,000); RmlC+RmlD coupled enzyme assay, percent inhibition; primary screen in compound mixtures; inhibition, % at 3.6 µM; in the data active = inhibition mostly above about 34%, no sharp cut-off; inconclusive = no clear call, values can overlap the other calls; inactive = mostly below about 22%
# GFP chromo cs: counter-screen GFP chromophore formation inhibition; shares compounds with RecA splice inh; cell-free GFP chromophore formation, fluorescence; EC50, µM; actives 83% (n = 2,100); AID 434968; call rule not given here
# An asterisk follows results filed as active; ? = inconclusive; . = no result given.
SMILES,RecA splice inh,RmlCD inh 1536,GFP chromo cs
Cc1ccsc1/C=C1\Oc2cc(OCC(=O)c3ccccc3)ccc2C1=O,-4,-6,.
CCc1oc2ccccc2c1C(=O)c1cc(Br)c(O)c(Br)c1,26,-5,18*
CCCc1[nH]nc2c1C(Cc1ccccc1)C(C#N)=C(N)O2 (stereo not given),28,-8,.
O=c1c(/C=N/N2CCOCC2)c(C(F)(F)F)[nH]n1-c1ccccc1,-2,2,.
CC1=C(CC(=O)c2ccc(Cl)cc2)C(=O)c2ccccc2C1=O,68*,-12,11*
COc1ccc(-n2c(C)cc(C(=O)CN3C(=O)c4ccccc4C3=O)c2C)cc1,-1,4,.
N#C/C(=C\c1cc(O)c(O)c(O)c1)C(N)=O,-3,4,.
COc1ccc(N2CCN(C(=O)COC(=O)/C=C/c3ccc(OC(F)F)cc3)CC2)cc1,-2,.,.
CCN(CC)c1ccc(/C=N/Nc2ccc(C)cc2)c(O)c1,.,11,.
O=C(CCN1C(=O)/C(=C/c2cccs2)SC1=S)Nc1ccc(C(=O)O)c(O)c1,44*,.,31*
O=C1CCCN1CCCNS(=O)(=O)c1ccc(Br)s1,-1,.,.
Cc1[nH]n(-c2ccccc2)c(=O)c1C(C[N+](=O)[O-])c1ccc(F)cc1 (stereo not given),76*,-9,22*
Cc1cc(C(=O)Cn2ncc(Cl)c(Cl)c2=O)c(C)n1CC(F)(F)F,36*,-5,6*
CS(=O)(=O)Cc1ccc(C(=O)NC(c2ccccc2)c2ccccc2)cc1,-3,.,.
Cc1cc(NS(=O)(=O)c2ccc(C(C)C)cc2)no1,3,.,.
COc1cc(NC(C)CCCN)c2ncccc2c1 (stereo not given),90*,.,13*
CCOc1cc(/C=C2/NC(=S)NC2=O)ccc1OCc1ccc([N+](=O)[O-])cc1,1,7,.
N#Cc1c(-c2ccccc2)nc(SCC(=O)N(c2ccccc2)c2ccccc2)[nH]c1=O,16,-7,.
CNC(=O)c1ccsc1NC(=O)c1coc2ccccc2c1=O,-1,.,.
COc1ccccc1C(=O)NNC(=O)c1ccc(Br)o1,2,.,.
CSC(=NNC(=O)c1ccccc1O)SC,-2,0,.
Cc1cccc(Sc2c([N+](=O)[O-])ncn2C)n1,5,-6,.
Cc1nc2ccccc2c2c1C(=O)N(C)C2=O,58*,1,18*
O=C(NCc1ccco1)/C(=C\c1ccccc1)NC(=O)c1ccccc1,2,.,.
COc1ccc(-c2oc(NC(=O)CCl)c(C#N)c2-c2ccc(OC)cc2)cc1,90*,-7,1.4*
SMILES,RecA splice inh,RmlCD inh 1536,GFP chromo cs
Cc1ccc(/C=C2\NC(=S)NC2=O)cc1[N+](=O)[O-],2,-7,.
O=C(CCCN1C(=O)c2ccccc2C1=O)NCCCN1CCOCC1,1,7,.
O=c1cccc(-c2ccccc2)[nH]1,1,.,.
CCSC1(SCC)N=C(N)C2(C#N)C(c3ccc(F)cc3)C12C#N (stereo not given),50*,.,38*
CCNC(=S)Nc1scc(-c2ccccc2)c1C(=O)OCC,4,-4,.
CC(=O)Nc1ccc(SCC(=O)c2c(N)n(Cc3ccccc3)c(=O)n(C)c2=O)cc1,-1,-9,.
CCc1nnc(NS(=O)(=O)c2ccc(NC(=S)NC(=O)/C=C/c3ccc(C(C)C)cc3)cc2)s1,36*,-7,13*
C/C(CC(=O)Nc1cc(C)ccn1)=N\NC(=O)c1cccc(C)c1O,7,.,.
COc1ccccc1C(=O)COC(=O)CNS(=O)(=O)c1ccc(C)cc1,-2,-1,.
COc1cc(C(C(=O)NC2CCCCC2)N(CCN2CCOCC2)C(=O)C2COc3ccccc3O2)cc(OC)c1OC (stereo not given),47*,2,>38
Cc1cc(C(=O)CCl)c(C)n1CCc1ccc(F)cc1,27,0,.
CCOCc1cnc(C)nc1NCC(=O)c1c(C)[nH]c2ccc(OC)cc12,1,.,.
CCOc1cc(C(N)=O)cc(Br)c1OC,-3,.,.
N#CC(C#N)=NNc1ccc(S(=O)(=O)N2CCCCC2)cc1,58*,0,19*
O=C(c1cccs1)[C@@H]1[C@@H]2C(=O)N(Cc3ccc4c(c3)OCO4)C(=O)[C@@H]2C2c3ccccc3C=CN21 (stereo not given in full),38*,37,4.2*
CCOC(=O)C1=C(c2ccccc2)OC(N)=C(C#N)C1c1cccnc1 (stereo not given),-1,-8,.
Cc1ccc(C)c(S(=O)(=O)N2CCCC2CNC(=O)C(=O)NCc2cccs2)c1 (stereo not given),-1,.,.
O=c1[nH]cc(COCc2ccccc2)c(=O)[nH]1,0,-4,.
COc1ccc(NC(=O)/C(C#N)=C\c2ccc(-c3cc(C(=O)O)ccc3C)o2)cc1,1,.,.
Cc1nn(-c2ccccc2)c(Cl)c1/C=C1\SC(=S)NC1=O,4,10,.
CC(NC(=O)/C(C#N)=C/c1ccc(Cl)c([N+](=O)[O-])c1)c1ccccc1 (stereo not given),62*,-1,14*
Nc1nc(-c2ccc(Br)cc2)c(S(=O)(=O)c2ccccc2)s1,81*,.,>38
CN(C)/N=C/c1ccc(Sc2ccccc2[N+](=O)[O-])o1,2,3,.
Cn1c(-c2ccccc2)c(CCO)c2ccccc21,1,.,.
CC(=O)NC(=S)c1c(N)n(Cc2ccccc2)c(=O)n(C)c1=O,33*,11,>38
CC(C)c1ncc(C(O)c2ccccc2)n1C (stereo not given),.,11,.

# Screening data deposited in PubChem by several laboratories.
